Test results as given in PubChem BioAssay.

Legend:
[1] = test system: Botulinum neurotoxin type F light chain protease (Clostridium botulinum); assay: Botulinum neurotoxin type F light chain protease inhibition, multiplex microsphere flow cytometry, validation set (AID 588459); details: multiplex microsphere protease substrate cleavage assay, at 10 µM, active compounds read high
[2] = molecular target: Botulinum neurotoxin type A (Clostridium botulinum) (UniProt P0DPI0); assay: BoNT/A light chain protease inhibitors, biochemical, multiplex microsphere flow cytometry, validation set (AID 588460); details: at 10 µM, active compounds read high
[3] = molecular target: Lethal factor (Bacillus anthracis) (UniProt P15917); assay: Lethal factor protease inhibitors, Bacillus anthracis, multiplex microsphere cleavage assay, validation set (AID 588461); details: flow cytometry, at 10 µM, active compounds read high

Measured: inhibition

OCCOCCN1CCN(C(c2ccccc2)c2ccc(Cl)cc2)CC1 (centres undefined)
inactive: [1] 0.1% | [2] -1.8% | [3] 1.1%

COc1ccc(O)c(C2=Nc3ccccc3N=C(c3ccccc3)C2)c1
inactive: [1] 0.8% | [2] 0.8% | [3] 4.2%

CCOC(=O)c1ccc(N2C(=O)C(CC(=O)NC)N(CCc3ccc(OC)c(OC)c3)C2=S)cc1 (centres undefined)
inactive: [1] -0.6% | [2] -0.4% | [3] -10.1%

CC(C)CC1c2[nH]c3ccccc3c2CCN1C(=O)CCC(=O)N(C)C (centres undefined)
inactive: [1] 1.9% | [2] -0.3% | [3] 2.9%

O=C(CNC(=O)OCc1ccccc1)NC1CCCCCC1
inactive: [1] -1% | [2] -1.8% | [3] -3.4%

COc1cc(OC)cc(C(=O)N[C@@H](CCSC)c2nc3ccccc3[nH]2)c1
inactive: [1] 0.7% | [2] 0.8% | [3] -0.7%

CC[N+](C)(C)c1cccc(O)c1
inactive: [1] 1.7% | [2] -0.2% | [3] 0.7%

COc1ccc2c(c1)c(CC(=O)O)c(C)n2C(=O)c1ccc(Cl)cc1
inactive: [1] 0.9% | [2] -1.5% | [3] -4.2%

O=C(O)c1ccccc1C(=O)OCCCCOC(=O)c1ccccc1C(=O)O
inactive: [1] 5.9% | [2] -0.6% | [3] 3.5%

CC1(C)CC(CC(=O)Nc2nccs2)(c2ccccc2)CCO1 (centres undefined)
inactive: [1] 3.8% | [2] 0.5% | [3] -1.9%

c1ccc2c(CC3=NCCN3)cccc2c1
inactive: [1] -3.3% | [2] -2.2% | [3] -9.2%

COc1cc(OC)c(C2C(C#N)=C(N)OC3=C2C(=O)CC(C)(C)C3)cc1OC (centres undefined)
inactive: [1] -2.6% | [2] 0.8% | [3] 4.6%

CCOC(=O)NN1C(=O)c2ccccc2NC1c1ccc(OC)c(OC)c1 (centres undefined)
inactive: [1] 1.5% | [2] -0.6% | [3] -2%

Cc1ccc(C2CC(=O)C(C=NCCN3CCN(CC(=O)Nc4cc(C)cc(C)c4)CC3)=C(O)C2)cc1 (centres undefined)
inactive: [1] 2% | [2] 0.6% | [3] 0.4%

CC/C(=C1/C(=O)CC(C)(C)C(C(=O)OC)C1=O)N1CCCC1 (centres undefined)
inactive: [1] -4.4% | [2] -1.4% | [3] -9.3%

CCC[C@@H]1C[C@@H](C(=O)N[C@H]([C@@H](C)O)[C@H]2O[C@H](SC)[C@H](O)[C@@H](O)C2O)N(C)C1 (some centres undefined)
inactive: [1] 3.2% | [2] -1.6% | [3] 0.6%

O=C(O)C1Cc2ccccc2CN1S(=O)(=O)c1ccccc1 (centres undefined)
inactive: [1] 0.8% | [2] 0.6% | [3] -3.3%

CC(=O)[C@@]1(O)CC[C@H]2[C@@H]3CCC4=CC(=O)CC[C@]4(C)[C@H]3[C@@H](O)C[C@@]21C
inactive: [1] 2.3% | [2] -1.1% | [3] 1.8%

CN(C)[C@@H]1C(=O)C(C(N)=O)=C(O)[C@@]2(O)C(=O)C3=C(O)c4c(O)ccc(Cl)c4[C@@H](O)[C@H]3C[C@@H]12
inactive: [1] -5.8% | [2] -0.3% | [3] -4.5%

COc1ccc2c(c1)[nH]c1c(=O)n(Cc3ccccn3)cnc12
inactive: [1] 3.9% | [2] -1% | [3] -4.7%

CC(C)[C@H]1CN(C)CCN1Cc1cn(C)nc1-c1cccc(Cl)c1
inactive: [1] 12% | [2] 8.3% | [3] 8.2%

O=Cc1ccc(N2CCCCC2)cc1
inactive: [1] -0.8% | [2] -0.3% | [3] -1.6%

CC12CN3CC(C)(CN(C1)C3c1ccc(Br)cc1O)C2 (centres undefined)
inactive: [1] -1.8% | [2] -1.2% | [3] -7.5%

COc1cc2cc(C)nc(Cc3cccc4ccccc34)c2cc1OC
inactive: [1] 5.3% | [2] 1.3% | [3] 3.2%

CC(NC(=O)c1cccnc1)C(=O)O (centres undefined)
inactive: [1] -0.3% | [2] -0.4% | [3] -4.7%

CCOc1ccc2oc(-c3ccccc3)c(C(=O)O)c2c1
inactive: [1] -1.1% | [2] -0.2% | [3] -3.1%

COc1cc(=O)n(C)c2ccccc12
inactive: [1] -9.2% | [2] -2.1% | [3] -7.3%

Cc1ccccc1NC(=O)NCCc1c[nH]c2ccccc12
inactive: [1] -1.9% | [2] -0.2% | [3] -3.6%
